Test results: PubChem BioAssay AID2320 (National Center for Advancing Translational Sciences (NCATS), 2010)
Inconclusive results are not listed. Active and inactive are the calls of the source. Calls follow the shape of the full dose curve.
Potency is read from the fitted curve at half-maximal effect.

Assay: A qHTS for Small Molecule Inhibitors of Shiga Toxin (Confirmatory); also: nearly all actives have a fitted effect of over 75% in size; as to activity, positive = inhibition of toxin: 0% is about no effect
Details: Cell-based Shiga toxin protection reporter assay; series mostly up to 38.3 µM; activity, positive = inhibition of toxin: at the top concentration
For Cc1noc(/C=C/c2ccco2)c1S(=O)(=O)N1CCC(C(=O)N(C)Cc2ccccc2)CC1, the Potency was 22.5 µM (active). In the case of O=C(Cc1c(F)cccc1Cl)c1ccc(O)cc1O, the “activity, positive = inhibition of toxin” value is reported as 45.2% (inactive). With COc1ccc(-c2cc(-c3ccccc3O)[nH]n2)cc1OC the Potency was 2.25 µM (active). With COc1cccc(C(C(=O)NC2CCCC2)N(C(=O)c2ccco2)C2CC2)c1OC (stereo not drawn) the Potency was 8.95 µM (active). In the case of Cc1ccc2c(CN3CCCCC3C)cc(=O)oc2c1C (stereo not drawn), the Potency is reported as 0.01 µM (active). In the case of CC(C)(C)C1CCC(C(=O)OCC(=O)c2ccc[nH]2)CC1 (stereo not drawn), the Potency is reported as 2.52 µM (active). For Cc1cc(NC(=O)/C=C/c2ccc(Br)cc2)no1, the Potency was 8.95 µM (active). With Cc1cccc(Cn2cc(SCC(=O)Nc3nccs3)c3ccccc32)c1 the Potency was 8.95 µM (active). For NS(=O)(=O)c1ccc(CCNC(=O)c2ccc(NC3=NC4CS(=O)(=O)CC4S3)cc2)cc1 (stereo not drawn), the “activity, positive = inhibition of toxin” value was 25.9% (inactive). In the case of COc1ccccc1-n1cnnc1SCC(=O)Nc1ccccc1, the Potency is reported as 22.5 µM (active). With CN(C)S(=O)(=O)c1ccc(C(=O)Nc2ccc(CN3CCCC3)cc2)cc1 the Potency was 0.0283 µM (active). With Cc1ccc(C(=O)CSc2nnnn2C(C)C)c(C)c1 the Potency was 0.449 µM (active). With COc1ccc(NC(=O)CSc2nccn2-c2cccc(OC)c2)cc1 the “activity, positive = inhibition of toxin” value was -33.2% (inactive). In the case of CCc1ccc(C(=O)c2oc3nc(C)cc(C)c3c2N)cc1, the Potency is reported as 5.04 µM (active). With O=C(Cc1cccs1)Nc1ccc(-c2nnc(-c3ccco3)o2)cc1 the Potency was 4 µM (active). For Cc1ccc(NC(=S)c2nc3ccccc3s2)cc1, the Potency was 0.895 µM (active). In the case of Cc1cnc(NC(=O)c2c(Cl)cnn2C)s1, the “activity, positive = inhibition of toxin” value is reported as 24.6% (inactive). In the case of Cc1cccc(N2CCN(C(=O)Cc3ccc(Br)cc3)CC2)c1C, the Potency is reported as 14.2 µM (active). In the case of CCN1CCN(Cc2nnc(-c3ccc(C)cc3)o2)CC1, the “activity, positive = inhibition of toxin” value is reported as -16.1% (inactive). In the case of CCCc1nc2ccccc2c(=O)n1NC(=O)c1c(O)c2ccccc2[nH]c1=O, the Potency is reported as 14.2 µM (active). For CCOC(=O)N1CCN(C(=O)CCC(=O)c2ccc(OCC)cc2)CC1, the “activity, positive = inhibition of toxin” value was 5.96% (inactive). With COc1ccc(C(=O)Nc2ccccc2C(=O)NCc2ccco2)cc1 the Potency was 5.65 µM (active). For Cc1c(C(=O)Nc2nc3ccccc3[nH]2)oc2ccc(Br)cc12, the Potency was 11.3 µM (active). In the case of COCCCNC(=O)c1cn(C)c(=O)c2c1c1ccccc1n2C, the “activity, positive = inhibition of toxin” value is reported as -30.2% (inactive). With COc1ccc(C/C(O)=C(\C#N)c2nc3ccccc3s2)cc1 the “activity, positive = inhibition of toxin” value was 6.3% (inactive). In the case of CCOc1cc(S(=O)(=O)N2CCN(Cc3ccccc3)CC2)ccc1Br, the “activity, positive = inhibition of toxin” value is reported as -26.4% (inactive). With Cc1ccc(NC(=O)c2cc(S(=O)(=O)N3CCCCC3)ccc2N2CCOCC2)cc1F the Potency was 0.04 µM (active). In the case of CN1CCN(Cc2ccc(N)cc2)CC1, the “activity, positive = inhibition of toxin” value is reported as 30.4% (inactive). In the case of CC(=O)c1ccc2noc(-c3ccc(F)cc3)c2c1, the Potency is reported as 11.3 µM (active). In the case of Oc1ccc(C2C[C@H]3CC[C@@H]2C3)cc1O (stereo partly drawn), the Potency is reported as 22.5 µM (active). In the case of Cc1cc(OCC(=O)NCc2ccccn2)cc(C)c1Br, the “activity, positive = inhibition of toxin” value is reported as -1.75% (inactive). With COc1ccccc1CNc1nc2ccccc2n1CCN1CCCCC1 the “activity, positive = inhibition of toxin” value was 45.6% (inactive). In the case of COc1ccccc1CN(Cc1cccnc1)S(=O)(=O)c1ccc(-n2cnnn2)c(OC)c1, the “activity, positive = inhibition of toxin” value is reported as -24.3% (inactive). With NNC(=O)c1ccc(NS(=O)(=O)c2ccc(Br)cc2)cc1 the “activity, positive = inhibition of toxin” value was 3.16% (inactive). In the case of CSc1nc(C)c2cc(C)oc2n1, the “activity, positive = inhibition of toxin” value is reported as -1.75% (inactive). For COc1ccc(N2CCN(Cc3csc(C)c3-c3ccc(C)cc3)CC2)cc1, the “activity, positive = inhibition of toxin” value was -28.3% (inactive). For CC1CCc2sc(C(=O)NN)cc2C1 (stereo not drawn), the “activity, positive = inhibition of toxin” value was 3.83% (inactive). For Nc1nc(-c2nn(Cc3ccccc3F)c3ncccc23)ncc1C1CC1, the “activity, positive = inhibition of toxin” value was 13.7% (inactive).
